Screens from PubChem.
Cruzain noTriton = blocks cruzain activity in detergent-free assay; purified cruzain, Z-FR-AMC fluorescence, no detergent; Potency, µM, most hits filed as inhibitors; actives 2.3% (n = 200,000); AID 1476; also: nearly all actives have a fitted effect of over 40% in size
Target sequence (P25779 123-467 limits assumed): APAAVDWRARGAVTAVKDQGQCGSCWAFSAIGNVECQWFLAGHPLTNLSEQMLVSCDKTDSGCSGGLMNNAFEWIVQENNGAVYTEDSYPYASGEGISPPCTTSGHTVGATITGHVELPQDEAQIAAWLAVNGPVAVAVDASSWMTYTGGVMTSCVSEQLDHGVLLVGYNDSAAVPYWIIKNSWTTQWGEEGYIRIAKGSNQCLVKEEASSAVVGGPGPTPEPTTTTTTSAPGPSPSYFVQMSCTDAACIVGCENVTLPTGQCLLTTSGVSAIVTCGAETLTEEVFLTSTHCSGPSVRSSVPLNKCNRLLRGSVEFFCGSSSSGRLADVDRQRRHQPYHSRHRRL
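Detergent-free condition (0.00005% Triton X-100) in acetate buffer pH 5.5 with DTT. 1.5 nM enzyme and compound were pre-mixed 15 min, then 2 uM Z-FR-AMC substrate added; reaction progress from fluorescence change between first and third reads (60 s).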
Cruzain Triton = blocks cruzain activity in presence of Triton detergent | purified cruzain, Z-FR-AMC fluorescence, 0.01% Triton | P25779 | actives 0.43% (n = 200,000) | Potency, µM, actives largely listed as inhibitors; also: nearly all actives have a fitted effect of over 40% in size
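Sodium acetate buffer (100 mM, pH 5.5) containing 5 mM DTT and 0.01% Triton X-100 hosted 1.5 nM cruzain and test compound for 15 min at room temperature. Cleavage of 2 uM Z-FR-AMC was then tracked by fluorescence.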
Of the large screens only hits and unclear results are named; the others gave an inactive call; ! = a repeat was not active. The list is not random: actives were taken first. Their share in the collection is about 2.4%. Calls follow the shape of the dose curve; as a rule, active = well fitted curve in the direction sought with a large enough effect; inconclusive = small, poorly fitted or top-dose-only effect, or another doubt; inactive = no such curve, though single readings can be large; an effect the other way counts as inactive or inconclusive.

CS(=O)(=O)c1ccc(N2CCOCC2)c(S(C)(=O)=O)c1	none
Cc1nc(/N=C(\N)NC(=O)c2ccccc2)nc2ccccc12	none
CN(C)c1nc(SCC#N)nc(N2CCOCC2)n1	none
O=C1C(C2=NC(C(=O)O)C3C(=O)N(c4ccccc4)C(=O)C23)=C(O)c2ccccc21 (stereo not given)	none
CSc1nnc2c3cc(C)ccc3n(Cc3ccccc3)c2n1	Cruzain noTriton 25.1µM, Cruzain Triton inconclusive
Cc1ncoc1C(=O)Nc1ccccc1-c1ccccc1	none
Cc1ccc(-n2c(C)cc(/C=N/NC(=O)Cn3c4ccccc4c(=O)c4ccccc43)c2C)cc1	Cruzain noTriton inconclusive
COc1cc(C(=O)N2CCCc3ccccc32)cc(OC)c1OC	none
CCOc1ccccc1NC(=O)c1c(NC(=O)CNCc2ccco2)sc2c1CCC2	Cruzain noTriton 10µM
COc1ccc(C2CC(c3ccccc3)=NN2C(=O)COC(=O)c2cc(S(=O)(=O)N3CCOCC3)ccc2Cl)cc1 (stereo not given)	Cruzain noTriton 13µM
CCc1cc2c(=O)[nH]c(Cc3ccc(Cl)cc3)nc2s1	none
COCCn1c(SCC(=O)Nc2ccc3c(c2)OCCO3)nc2c(c1=O)SC(C)C2 (stereo not given)	none
CCCn1c(-c2ccc(F)cc2)nc2c(NCCCCN3CCCC3)nc(C)nc21	none
O=C(CSc1nc(C2CC2)nc2ccccc12)N1c2ccccc2Sc2ccccc21	Cruzain noTriton 25µM
CC1CCN(C(=O)CSc2nc(N)cc(N)n2)CC1	none
Cc1ccc(/C=N/NC(=O)c2cccc([N+](=O)[O-])c2)o1	none
COc1ccc(NC(=O)C(=O)NCC2(c3ccc(OC)c(OC)c3)CCCC2)cc1	none
c1cc2c(cc1Nc1nc(-c3ccc4c(c3)OCO4)cs1)OCCO2	Cruzain noTriton 10µM
COc1ccc(-c2noc(CSc3nc4sc(C)c(C)c4c(=O)n3-c3ccccc3)n2)cc1OC	none
CCCCCn1c(N2CCN(c3cccc(Cl)c3)CC2)nc2c1c(=O)[nH]c(=O)n2C	Cruzain noTriton inconclusive
O=C(O)CSc1nnc2c3ccccc3c3ccccc3c2n1	none
COc1cc(/C=C2\SC(=S)N(Nc3ccccc3)C2=O)cc(OC)c1OC	none
C/C(=N\NC(=O)c1cccc(S(=O)(=O)Nc2ccccc2Cl)c1)c1ccc(-n2ccnc2)cc1	Cruzain noTriton 20µM
O=C(OCC(=O)N1CCN(C(=O)c2ccco2)CC1)c1cc(-c2cccc(Br)c2)nc2ccccc12	Cruzain noTriton inconclusive
O=C(Nc1ccccc1)c1cn(-c2ccccc2)nc1-c1ccccc1	none
COc1ccc(-c2cc(Nc3ccccc3NC(=O)C(F)(F)F)n(CCC#N)n2)cc1	Cruzain noTriton inconclusive
Cc1ccc(C2=NN(CCC(=O)NCCC(C)C)C(=O)CC2)cc1	none
O=C(/C(=C(\[O-])c1ccccc1)[n+]1ccc2ccccc2c1)c1ccccc1	Cruzain noTriton inconclusive
O=C(CNc1ccc2c(c1)OCO2)N/N=C\c1cn(Cc2ccc(F)cc2)c2ccccc12	Cruzain noTriton inconclusive
CC(SC1=NCCS1)C(=O)Nc1nnc(-c2ccc(Cl)cc2)s1 (stereo not given)	none
COc1ccc(/C=C/c2nc3cc(-c4ccccc4)ccc3o2)cc1O	none
Cc1cc(C(=O)CSc2nn(-c3ccccc3)c(=S)s2)c(C)n1Cc1ccco1	Cruzain noTriton 25µM
O=C(O)CNc1ccc(C(=O)O)cc1	none
CCOC(=O)Cn1c(=NC(=O)c2sc3ccccc3c2Cl)sc2cc(S(N)(=O)=O)ccc21	Cruzain noTriton 7.9µM
CCC(=O)Nc1cccc(NC(=O)c2ccc(C)c([N+](=O)[O-])c2)c1	none
Cc1ccccc1NC(=S)/C(=C(\[O-])c1ccc(C)c([N+](=O)[O-])c1)[n+]1ccccc1	none
Cc1cc(NC(=O)CCN2C(=O)C3C4CCC(C4)C3C2=O)c(C)cc1Br (stereo not given)	none
Cn1nnnc1SCCNCc1ccccc1OCc1ccccc1	none
Cc1ccc(NC(=O)C2CCCN2S(=O)(=O)c2cccc3nsnc23)c(Br)c1 (stereo not given)	none
O=C(CSc1nnc(-c2ccc(F)cc2)c2ccccc12)Nc1ccccc1	Cruzain noTriton 31.6µM
COc1ccc(Cn2c(O)c(C=Nc3ccc(OC)cc3)c3ccccc3c2=O)cc1	Cruzain noTriton 12.6µM
O=C(Nc1ccc2sccc2c1)c1ccc(Cl)s1	none
Cc1ccc(/C=C(\C#N)C(=O)Nc2ccc(Br)cc2)o1	none
Cc1ccc(NC(=O)Nc2nc(-c3ccc(C)s3)cs2)cc1	Cruzain noTriton 25µM
O=C(Nc1cccc(Cl)c1)Nc1ccc2c(c1)C(=O)OC2	none
CN(Cc1ccc(F)cc1)S(=O)(=O)c1nnc(NC(=O)c2ccccc2)s1	Cruzain noTriton inconclusive
Cc1ccc(C2C(C=Nc3c(C)n(C)n(-c4ccccc4)c3=O)=C(c3ccccc3)Oc3ccccc32)cc1 (stereo not given)	Cruzain noTriton 7.9µM
O=C(CSc1nnc(-c2ccc(F)cc2)c2ccccc12)Nc1ccccc1Cl	Cruzain noTriton 15.8µM
Cn1c(-c2cccc(OCc3ccccc3)c2)nc2c1c(=O)[nH]c(=O)n2Cc1ccccc1	Cruzain noTriton 7.94µM
Cc1nn2c(NCCCN3CCOCC3)c3c(nc2c1-c1ccccc1)CCC3	none
CCOc1ccc(N2CC(C(=O)OC)CC2=O)cc1 (stereo not given)	none
Cc1nnc(NC(=O)c2ccc(-c3cccc(C(F)(F)F)c3)o2)s1	Cruzain noTriton 13µM
COc1ccc(COc2cc(-c3cccc(OC)c3)nc3ccc(NC(=O)c4ccc(OC)cc4)cc23)cc1	Cruzain noTriton 7.9µM
COc1ccccc1NS(=O)(=O)c1cc(NC(=O)/C=C/c2cccs2)ccc1N1CCOCC1	Cruzain noTriton 25µM
O=C(Oc1ccc2c(c1)C(=O)c1ccccc1CO2)c1ccccc1	none
COc1ccc(N(C)S(=O)(=O)c2cccc(C(=O)OCC(=O)Nc3sc4c(c3C#N)CCCCC4)c2)cc1	Cruzain noTriton 12.6µM
O=C(O)COc1ccccc1/C=C1\SC(=S)N(/N=C/c2ccccc2O)C1=O	Cruzain noTriton inconclusive, Cruzain Triton 28µM
COc1ccccc1NC(=O)C(=O)Nc1ccccn1	none
C=C(C)C1CC=C(C)/C(=N/NC(=O)COc2ccccc2Cl)C1 (stereo not given)	none
O=C(NCCC1=CCCCC1)c1ccc2c(c1)N(Cc1ccc(Cl)cc1)C(=O)c1ccccc1S2(=O)=O	Cruzain noTriton 32µM
COc1nc(OC)nc(N2CCCCCC2)n1	none
O=S(=O)(N/N=C\c1ccc(-c2ccccc2Cl)o1)c1ccccc1	none
CC1(C)C(C=C(Cl)Cl)C1C(=O)Nc1ccc([N+](=O)[O-])cc1 (stereo not given)	Cruzain noTriton 10µM, Cruzain Triton 13µM
O=C(c1ccc(Cl)c([N+](=O)[O-])c1)N(c1ccccn1)c1ccccn1	none
O=C(O)c1ccc(C(=O)O)c(C(=O)c2ccccc2)c1	none
CCOc1ccccc1NC(=O)c1c(NCc2ccc(C)o2)sc2c1CCCCC2	none
COc1cccc(NC(=S)/C(=C(\[O-])c2ccc(C)c([N+](=O)[O-])c2)[n+]2ccccc2)c1	Cruzain noTriton 25µM
C=CCn1c(O)c(N=NC(=S)Nc2ccc(OC)c(Cl)c2)c2ccccc21	Cruzain noTriton 10µM
CCOc1ccc(CNC(=O)c2ccc(Sc3ccc(Cl)cc3)c(NC(C)=O)c2)cc1OC	Cruzain noTriton inconclusive
O=C(c1cn(-c2ccccc2)nc1-c1ccccc1)n1nnc2ccccc21	Cruzain noTriton inconclusive
O=C(Nc1ccc(Cl)cc1)C1CCC(CNS(=O)(=O)c2ccc(Br)s2)CC1 (stereo not given)	Cruzain noTriton 25µM
COc1ccc(C(=O)NCC(=O)N=Nc2c(O)n(Cc3ccccc3)c3ccccc23)cc1OC	none
